From ChEMBL document CHEMBL4808148, “HDAC6 screening dataset using tau-based substrate in an enzymatic assay yields selective inhibitors and activators” (2021) come the findings set out here.

In general, inhibition refers to the relative decrease from the control value, in per cent.

Hit rate of the full screen: of about 5,600 compounds, about 150 (2.7%) showed an effect of 50% or more. The entries come from a sample that favours strong results as a whole.

For assay [1], the target named is T1, Protein deacetylase HDAC6 (Homo sapiens) (UniProt Q9UBN7).
T1 sequence (whole entry): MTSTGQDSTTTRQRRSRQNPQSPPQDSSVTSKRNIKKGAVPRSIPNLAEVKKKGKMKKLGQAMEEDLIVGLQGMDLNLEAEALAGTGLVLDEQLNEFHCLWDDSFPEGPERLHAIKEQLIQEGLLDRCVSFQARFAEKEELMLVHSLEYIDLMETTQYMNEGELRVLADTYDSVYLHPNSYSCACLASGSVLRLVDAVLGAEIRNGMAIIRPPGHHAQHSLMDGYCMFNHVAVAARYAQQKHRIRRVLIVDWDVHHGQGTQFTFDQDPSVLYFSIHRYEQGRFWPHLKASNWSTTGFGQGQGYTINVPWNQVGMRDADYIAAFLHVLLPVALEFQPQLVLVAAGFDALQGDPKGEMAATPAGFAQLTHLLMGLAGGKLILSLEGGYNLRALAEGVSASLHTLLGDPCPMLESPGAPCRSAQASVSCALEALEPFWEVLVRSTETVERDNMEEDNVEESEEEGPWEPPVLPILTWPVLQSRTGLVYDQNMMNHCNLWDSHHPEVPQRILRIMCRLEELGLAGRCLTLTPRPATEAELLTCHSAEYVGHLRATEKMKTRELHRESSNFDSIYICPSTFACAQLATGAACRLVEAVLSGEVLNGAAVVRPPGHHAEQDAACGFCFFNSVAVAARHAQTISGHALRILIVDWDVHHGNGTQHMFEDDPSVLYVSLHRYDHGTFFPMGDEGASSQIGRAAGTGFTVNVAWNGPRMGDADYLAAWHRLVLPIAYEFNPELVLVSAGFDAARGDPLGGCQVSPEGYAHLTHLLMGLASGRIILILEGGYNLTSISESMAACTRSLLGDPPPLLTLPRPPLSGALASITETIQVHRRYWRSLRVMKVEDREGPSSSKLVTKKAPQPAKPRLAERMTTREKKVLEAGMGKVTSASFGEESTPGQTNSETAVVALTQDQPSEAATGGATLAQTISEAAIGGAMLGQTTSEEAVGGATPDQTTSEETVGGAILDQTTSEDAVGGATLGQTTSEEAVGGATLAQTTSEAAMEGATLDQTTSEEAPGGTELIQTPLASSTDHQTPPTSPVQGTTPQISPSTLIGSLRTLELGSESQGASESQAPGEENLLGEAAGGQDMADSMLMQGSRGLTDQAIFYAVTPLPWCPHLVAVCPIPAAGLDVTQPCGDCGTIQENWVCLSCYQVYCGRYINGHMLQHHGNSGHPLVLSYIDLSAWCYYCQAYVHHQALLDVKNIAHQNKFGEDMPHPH
The note with it: at 10 µM.

Assay [2] deals with Protein deacetylase HDAC6 (Homo sapiens) (UniProt Q9UBN7). The note with it: at 10 µM. The source holds these as a separate data set.

On to `C=Cc1c(C)c2cc3nc(c(CC(=O)O)c4[nH]c(cc5nc(cc1[nH]2)C(C)=C5CC)c(C)c4C(=O)O)C(CCC(=O)O)C3C` (stereo not drawn), for which the inhibition in assay [1] came to 8.5%. In the case of `c1ccc2c(c1)-c1nc-2nc2[nH]c(nc3nc(nc4[nH]c(n1)c1ccccc41)-c1ccccc1-3)c1ccccc21`, the inhibition in assay [1] was determined as -0.22%. Regarding `O=C(Nc1ccc([N+](=O)[O-])cc1Cl)c1cc(Cl)ccc1O`, the inhibition in assay [1] amounted to 97%. As to `O=C(O)c1ccc(NC(=O)[C@H](Cc2ccc(O)cc2)NC(=O)c2ccccc2)cc1`, the inhibition in assay [1] was 3.32%.

In the case of `O=S(=O)(O)CC(S)CS` (stereo not drawn), in assay [1], the inhibition is 2.52%. In the case of `Oc1ccc2c(c1)CC[C@H](c1ccccc1)[C@@H]2c1ccc(OCCN2CCCC2)cc1`, the inhibition in assay [1] turned out to be -2.46%.

As for `Cc1cc(C)cc(NC(=O)Nc2ccc(OS(N)(=O)=O)cc2)c1`, the inhibition in assay [1] was 76.1%.

With `CN(C)Cc1ccc(S(=O)(=O)n2ccc(/C=C/C(=O)NO)c2)cc1`, the inhibition in assay [1] was 97.8%. `Cc1cccc(-c2n[nH]cc2-c2ccc3ncccc3n2)n1`: the inhibition in assay [1] is -0.98%. Regarding `Cc1ccc(CCCO)c(NCc2ccc3nc(NCCCN4CCOCC4)n(Cc4nc(C)ccc4O)c3c2)c1`, the inhibition in assay [1] is -5.63%. For the compound `Cc1ccc(-c2[nH]nc3c2C(c2cccc(O)c2)N(c2ccc(C(=O)O)cc2)C3=O)cc1` (stereo not drawn), the inhibition in assay [1] is -3.95%.

As for `N#C/C(=C\c1ccc(O)c(O)c1)C(N)=O`, the inhibition in assay [1] was 18.8%.

`COc1ccc(S(=O)(=O)Nc2cc(Cl)cc(Cl)c2OC)cc1N1CCNCC1`: in assay [1], the inhibition was -0.38%.

With `COc1cccc(-c2cc(=O)c3ccccc3o2)c1N`, the inhibition in assay [1] came out at 90%.

On to `CC(=O)N[C@H](Cc1c[nH]c2ccccc12)C(=O)OCc1cc(C(F)(F)F)cc(C(F)(F)F)c1`, for which the inhibition in assay [1] was -8.38%. `O=C(Nc1ccccc1)c1cc([N+](=O)[O-])ccc1Cl`: the inhibition in assay [1] was -4.52%. Still for that read-out and setting: for `Nc1c2ccccc2nc2ccccc12` the value was 4.21%; for `COc1ccc(C[C@@H](C)[C@@H](C)Cc2ccc(OC)c(OC)c2)cc1OC`, -2.57%; for `O=C(O)/C=C/c1ccc(O)c(O)c1`, -0.33%. On to `NS(=O)(=O)c1nn2cc(-c3ccccc3)nc2s1`, for which the inhibition in assay [1] was determined as 82%. For the compound `Oc1cc(O)cc(O)c1`, the inhibition in assay [1] was determined as 2.03%. For the compound `O=S(=O)(OC[C@H]1O[C@@](COS(=O)(=O)[O][Al]([OH])[OH])(O[C@H]2O[C@H](COS(=O)(=O)[O][Al]([OH])[OH])[C@@H](OS(=O)(=O)[O][Al]([OH])[OH])[C@H](OS(=O)(=O)[O][Al]([OH])[OH])[C@H]2OS(=O)(=O)[O][Al]([OH])[OH])[C@@H](OS(=O)(=O)[O][Al]([OH])[OH])[C@@H]1OS(=O)(=O)[O][Al]([OH])[OH])[O][Al]([OH])[OH]`, the inhibition in assay [1] came to -5.96%.

Consider `COC(=O)c1ccccc1NC(=O)c1ccc(F)cc1`, for which the inhibition in assay [1] was 0.65%.

For `COc1ccc(/C=C/C(=O)O)cc1`, in assay [1], the inhibition was -6.98%. In the case of `O=C1c2ccccc2C(=O)C1c1ccc(Br)cc1`, the inhibition in assay [1] amounted to 86.8%. The same measure, in the same setting: for `CCOC(=O)N1c2ccc(C(F)(F)F)cc2[C@@H](N(Cc2cc(C(F)(F)F)cc(C(F)(F)F)c2)C(=O)OC)C[C@H]1CC` the value was -1.4%; for `N[C@H]1C[C@@H]1c1ccc(-c2cccc(O)c2)cc1`, 51.4%; for `O=C(O)C(O)Cc1ccc(O)c(O)c1` (stereo not drawn), 6.01%. The same measure, in the same setting: for `O=C(O)c1cc(=O)c2ccccc2o1` the value was 10.2%.

For the compound COLISTIMETHATE SODIUM, CHEMBL1201441, the inhibition in assay [2] amounted to 0.02%. On to `COc1ccc(Oc2c(Cl)cnn(C3c4ccccc4-c4ccccc43)c2=O)cc1`, for which, in assay [1], the inhibition is 3.12%.

With `CCCCCCOc1cc2c(cc1N(C)c1ncc(C(=O)O)cn1)C(C)(C)CCC2(C)C`, the inhibition in assay [1] was found to be 0.82%. For the compound `N#CCNC(=O)c1ccc(-c2ccnc(Nc3ccc(N4CCOCC4)cc3)n2)cc1`, the inhibition in assay [1] is -5.68%. In the case of `Nc1ccc(S(N)(=O)=O)cc1`, in assay [1], the inhibition came to -5.55%. On the same count and under the same terms, the same measure for `CCCc1c(OCCCOc2ccc(OCC(=O)O)cc2)ccc(CC=O)c1O`: -1.53%; for `CC1CCc2c(cc(Br)c(F)c2Br)N1C=O` (stereo not drawn): 3.01%; for `O=S(=O)(O)c1ccc2[nH]c(-c3ccccc3)nc2c1`: 94.7%. As for `CCOc1ccc(-c2ccc(Cn3c(CC(C)(C)C(=O)O)c(SC(C)(C)C)c4cc(OCc5ccc(C)cn5)ccc43)cc2)cn1`, the inhibition in assay [1] stood at -4.44%. Turning to `CCCCOc1ccc(C(=O)CCN2CCCCC2)cc1`, in assay [1], the inhibition was -4.56%. Regarding `CN(C)C/C=C/C(=O)Nc1ccc(C(=O)Nc2cccc(Nc3ncc(Cl)c(-c4c[nH]c5ccccc45)n3)c2)cc1`, the inhibition in assay [1] stood at -4.86%.

`CCCCOC(=O)c1cc2c(cn1)[nH]c1ccccc12`: in assay [1], the inhibition came to 36%. As for `c1ccc(NCc2ccc(CNc3ccccn3)cc2)nc1`, in assay [1], the inhibition was 91.6%.

On to `O=C(N/N=C/c1ccccc1O)c1ccccc1O`, for which the inhibition in assay [1] was 77.3%.

For `CC(=O)Nc1ccc(C(=O)Nc2ccccc2N)cc1`, the inhibition in assay [1] was determined as 0.93%. Turning to `O=c1cc(-c2ccccc2)oc2cc(O)cc(O)c12`, the inhibition in assay [1] is 72.7%.

In the case of `CN(C)CC(O)Cn1c2ccc(Br)cc2c2cc(Br)ccc21` (stereo not drawn), in assay [1], the inhibition is -0.45%. On to `O=C1c2c(O)ccc(O)c2C(=O)c2c(NCCNCCO)ccc(NCCNCCO)c21`, for which the inhibition in assay [1] was 16%. Turning to `O=C(O)CCCCN(CCc1ccccc1OCc1ccc(CCc2ccccc2)cc1)Cc1ccc(C(=O)O)cc1`, the inhibition in assay [1] is -4%. As to `NC1(C(=O)N[C@@H](CCO)c2ccc(Cl)cc2)CCN(c2nc[nH]c3nccc2-3)CC1`, the inhibition in assay [1] is 5%.

Regarding `O=C(Nc1cc2cc[nH]c2cn1)c1ccccc1`, the inhibition in assay [1] amounted to 97.7%. Turning to `O=C(CN1C(=O)C2(CCCC2)NC[C@H]1c1cc(F)cc(F)c1)Nc1ccc2c(c1)C[C@@]1(C2)C(=O)Nc2ncccc21`, the inhibition in assay [1] is -4.92%.

Turning to `Nc1nccs1`, the inhibition in assay [1] was -0.93%. In the case of `O=C(COc1ccc(Cl)cc1)N1CCN(Cc2ccc3c(c2)OCO3)CC1`, in assay [1], the inhibition is -0.58%.
